Compound activity: PubChem, National Center for Advancing Translational Sciences (NCATS)
Compounds with a hit are over-represented: about 3.7% of the library has one in this group of screens.
FMDV inh – foot and mouth disease virus antiviral activity | FMDV antiviral cell-based qHTS | Potency, µM (titrated, usually from 57.9 µM), without a hit: top-dose activity change, negative = inhibition, usual class: inhibitors | 1.2% of 410,000 active; calls by dose curve; tested in HEK293T cells; further: read-out not given here; nearly all actives have a fitted effect of over 45% in size
TbPYK inhibitor – T. brucei pyruvate kinase inhibition | Q57TT1 | TbPYK enzyme, Kinase-Glo Plus ATP luminescence, 45 min | Potency, µM (highest dose often 76.8 µM), for inactives: at the top dose activity, negative = inhibition, actives largely listed as inhibitors | 0.12% of 410,000 active | AID 624173; further: nearly all actives have a fitted effect of over 50% in size
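Activity of T. brucei pyruvate kinase was followed by Kinase-Glo Plus luminescence after the enzyme reacted 45 min at room temperature with 130 uM ADP (final) and substrate. Test compounds were added before ADP at multiple concentrations.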
RE007 growth inh – less growth of the S. pombe RE007 Vpr strain; S. pombe RE007 Vpr strain, BacTiter-Glo ATP luminescence, 24 h; 0.21% of 360,000 active; AID 651644; Potency, µM (series often up to 92.2 µM), inactives show top-dose activity change, negative = less growth, most hits filed as inhibitors; active means well fitted falling curve with a large enough effect; inconclusive means small, poorly fitted or top-dose-only effect; inactive means no such curve, though single readings can be large or run the other way; further: nearly all actives have a fitted effect of over 50% in size
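Fission yeast RE007 carrying one integrated HIV-1 vpr copy, seeded at OD 0.01 in PMG+AL medium with 23 nL pinned compound. Grown 24 h at 30 degrees; viability read by BacTiter-Glo luminescence after 5 min.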
Sm TGR block – blocks Schistosoma mansoni thioredoxin glutathione reductase. 3% of 360,000 active. Q962Y6. purified TGR, DTNB reduction, TNB absorbance 405 nm. Potency, µM (highest dose often 114 µM), for the others: at the top dose activity change, negative = inhibition, usual class: inhibitors. AID 485364; further: nearly all actives have a fitted effect of over 60% in size
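TGR 20 nM + NADPH 100 uM (dispensed conc.), cpd preinc 15 min RT; start with NADPH (500 uM addition) then DTNB (15 mM addition). Kinetic TNB absorbance, 405 nm filter. Four-parameter Hill fit across titration.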
The depositor's hits bear a star; ? = inconclusive; . = no result given; [ ] = another dose, or the depositor's remark. Unless noted, the call rests on the fitted dose curve; in most records, active means well fitted curve in the direction sought with a large enough effect; inconclusive means small, poorly fitted or top-dose-only effect, or another doubt; inactive means no such curve, though single readings can be large; an effect the other way counts as inactive or inconclusive. On the % scale 0 is the no-effect control and ±100 the full control effect; potency means the concentration at half of the fitted maximal effect.

SMILES	FMDV inh	TbPYK inhibitor	RE007 growth inh	Sm TGR block
COC(=O)c1cc(=O)n(Cc2ccc(F)cc2)c(=Nc2ccccc2)s1	?	0.3%	11.4%	7.1%
CC1Cc2cc(S(=O)(=O)CCC(=O)NCc3ccco3)ccc2N1C(=O)C1CC1 (configuration not stated)	2.2%	-6.3%	-2.6%	39.8µM*
O=C(Nc1cccc(S(=O)(=O)C(F)F)c1)c1ccc(S(=O)(=O)N2CCCCC2)cc1	28.2µM*	4.0%	1.4%	-6.2%
CCC(=O)c1ccc(OC(=O)c2cnccn2)cc1	12.3%	-8.3%	-4.2%	?
CN(C)c1c(-c2ccccc2)cc(-c2ccccc2)[nH]c1=O	.	.	.	15.8µM*
COc1cc(-c2noc(C3CC(=O)N(c4cc(C)ccc4C)C3)n2)cc(OC)c1OC (configuration not stated)	0.0%	-4.4%	.	2.9%
COc1ccc(NC(=O)Cn2cnc3ccc(S(=O)(=O)N4CCC(C)CC4)cc3c2=O)cc1OC	-1.0%	-2.1%	.	18.1%
S=C(Nc1ccccc1)N1CCCCCC1	27.1%	1.4%	19.1%	-3.2%
Cc1ccc(-c2nc3ccccc3[nH]2)cc1NC(=O)COc1ccccc1[N+](=O)[O-]	0.0%	3.9%	.	8.8%
Cc1nn(-c2ccccc2)c(OC(=O)C(C)C)c1Sc1ccc(Cl)cc1	-28.7%	?	.	-5.4%
NC(=O)c1c(NC(=O)CSc2nnc(-c3ccccc3)n2CC2CCCO2)sc2c1CCC2 (configuration not stated)	-6.5%	-0.5%	4.9%	28.2µM*
COc1ccc(-n2c(/C=C3\C(=O)Nc4ccccc43)nc3ccccc3c2=O)cc1	?	2.6%	1.9%	-17.6%
O=C(Cc1cccs1)NC1CC(=O)N(c2cccc(F)c2)C1 (configuration not stated)	-10.8%	-12.5%	.	13.2%
COC(=O)Cc1ccc(NC(=O)c2ccc(C(C)(C)C)cc2)cc1	10µM*	-3.2%	-15.7%	8.7%
CC1CN(c2ccc(Cl)cc2)c2nc3c(c(=O)[nH]c(=O)n3C)n2C1 (configuration not stated)	0.0%	-0.2%	1.9%	-1.9%
CSC1=NC=C(C#N)C2=NC(c3c(Cl)cccc3Cl)NN12 (configuration not stated)	39.8µM*	-2.0%	-3.2%[18.4 µM]	.
Cc1ccc(CS(=O)Cc2ccc(C(=O)NC3CCCC(C)C3C)o2)cc1 (configuration not stated)	4.3%	5.2%	2.0%	35.5µM*
Cc1ccc(S(=O)(=O)CCC(=O)NCc2ccccc2)cc1	-16.0%	-1.4%	-0.4%	1.3%
CC(C)CN1CCC(=O)N([C@H](CSc2ccc(Br)cc2)Cc2ccccc2)CC1	-27.8%	3.9%	4.6%	6.31µM*
O=C(CCN1CCN(c2ccccc2)CC1)c1ccc(Br)cc1	-2.6%	1.0%	?	0.0%
Cc1oc(/N=C/c2ccccc2)c(C#N)c1C	42.8%	0.6%	16.3%	-2.7%
O=C(Nc1ccccc1C(=O)NCCCN1CCOCC1)c1ccc(F)cc1	0.7%	-2.9%	-3.9%	89.1µM*
COc1ccccc1N1CCN(C(=O)CCc2c(C)nn(-c3ccc(N4CCCC4)nn3)c2C)CC1	-26.4%	3.4%	.	-0.2%
COc1cccc(/C=C/c2[nH]c(=O)[nH]c(=O)c2[N+](=O)[O-])c1O	-4.2%	-0.3%	-20.3%	35.5µM*
Cc1ccc2occ(CC(=O)N(Cc3ccc(Cl)cc3)Cc3ccco3)c2c1	-3.4%	-5.0%	.	-14.7%
SMILES	FMDV inh	TbPYK inhibitor	RE007 growth inh	Sm TGR block
COc1ccc(N(C(=O)CCl)C(C(=O)NCCc2ccccc2)c2cccs2)cc1 (configuration not stated)	15.8µM*	-0.7%	28.3%	10µM*
COc1ccc(-c2nc3cnc(N4CCNCC4)nc3n(Cc3cccs3)c2=O)cc1	2.4%	.	.	.
O=C(NC(=S)Nc1c(Cl)ccc2nsnc12)c1ccco1	-14.1%	-1.3%	-7.2%	25.1µM*
CCn1c2c(c(=O)n3ncc(C(=O)Nc4ccc(C(=O)OC)cc4)c13)CN(Cc1ccc(OC)cc1)CC2	-3.3%	?	.	-15.8%
COCCN1C(=S)N[C@@H](c2ccccc2)C(C(=O)OC)=C1C	.	.	.	31.6µM*
Cc1cc2c3c(c1)C(C)CC(C)(C)N3C(=O)C2=O (configuration not stated)	-10.1%	-1.6%	8.8%	.
COc1ccc(C2CC(c3ccco3)n3ncnc3N2)cc1 (configuration not stated)	-3.8%	-13.4%	5.4%	-1.8%
